Laboratory results as given in PubChem BioAssay AID1578 (Sanford-Burnham Center for Chemical Genomics, 2009).
Hit rate of the full screen: of about 290,000 compounds, about 3,000 (1%) were called active. No stated cut-off is given here; in the data, active means inhibition mostly above about 36% (no sharp cut-off); inactive means mostly below about 34%. The list comes from a sample in which actives are over-represented; it also holds similar structures and randomly drawn compounds.

assay: NOD1 signaling inhibitors, primary screen, cell-based, luminescence, uHTS (AID 1578); details: NOD1-driven NF-kB luciferase reporter cells, at 4 µM, hits give high values;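 further: HEK-293T reporter cells stimulated with the NOD1 agonist gamma-tri-DAP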

Row | Compound | inhibition
1 | O=C(NC1CC1)c1ccc(-c2nc3ccccc3s2)s1 | 70.1% (active)
2 | COc1ccccc1-c1cc(C(=O)N/N=C/c2sccc2C)c2ccccc2n1 | -11.4% (inactive)
3 | CCOC(=O)C(=Cc1ccc(Br)cc1)C(=O)OCC | 36.2% (active)
4 | O=C(O)c1ccc(NC(=O)c2cccc(N3C(=O)C4C5CCC(C5)C4C3=O)c2)cc1 (configuration not stated) | -29.6% (inactive)
5 | CCO[C@H]1OC(C(=O)N2CCCCCCC2)=C[C@@H](C)[C@@H]1CCCO | 40% (active)
6 | COc1cccc(CC(=O)N2CCC(CCC(=O)Nc3cccc(OC)c3)CC2)c1 | -3.8% (inactive)
7 | COc1cc(C(=O)OCC(=O)Nc2ccc(F)cc2F)cc(OC)c1OC | 3.5% (inactive)
8 | COCCn1c(C)cc(C(=O)CSc2nnc(C)s2)c1C | 77.8% (active)
9 | COC(=O)c1sc(NC(=S)NC(=O)c2cccc(Br)c2)nc1C | 25.2% (inactive)
10 | N#CC(=C1N=c2ccccc2=N1)c1c(O)[nH]c2ccccc12 | 20% (inactive)
11 | Cc1cc(-c2ccc([N+](=O)[O-])cc2)nc2ccccc12 | -26.6% (inactive)
12 | O=[N+]([O-])c1cc(CN2CCOCC2)c2cccnc2c1O | 51.3% (active)
13 | O=C(CCN1C(=O)C2CC=CCC2C1=O)NC1CCCCC1 (configuration not stated) | 44.9% (active)
14 | CC(=O)Nc1ccc2sc(C)nc2c1 | -14.2% (inactive)
15 | O=C(N1CCN(c2ccccn2)CC1)C(Cl)(Cl)Cl | 32.8% (inactive)
16 | CC1=CC(=O)C(C(C)C)=C/C1=N/OS(=O)(=O)c1ccccc1 | -5.3% (inactive)
17 | Cc1cc(C)c(C(CC(=O)c2cccs2)C(C#N)C#N)c(C)c1 (configuration not stated) | 26.3% (inactive)
18 | CSc1cccc(NS(=O)(=O)c2ccccc2)c1 | -20.4% (inactive)
19 | CCOc1ccc(CCNC(=O)C2CCC(=O)N2C2CCCCC2)cc1OCC (configuration not stated) | 6% (inactive)
20 | CN(C(=O)Nc1ccc(Cl)cc1)c1c2c(nn1C)CCCC2 | -14.8% (inactive)
21 | Cc1cc(/C=C2\Cc3ccccc3C2=O)c(C)n1-c1ccccc1 | 63.8% (active)
22 | O=C(CSc1nnc(-c2ccccc2Br)o1)Nc1cccc2ccccc12 | -22.5% (inactive)
23 | Cc1ccc(C2C(C=Nc3c(C)n(C)n(-c4ccccc4)c3=O)=C(c3ccccc3)Oc3ccccc32)cc1 (configuration not stated) | 29.1% (inactive)
24 | O=C(Nc1ccc(Cc2ccncc2)cc1)c1ccc(S(=O)(=O)N2CCOCC2)cc1 | 31.5% (inactive)
25 | Cc1ccc(-c2csc(N(C)C(=O)c3c(C)nn(-c4ccccc4)c3Cl)n2)cc1 | 33.6% (inactive)
26 | COc1ccc(CNC(=O)c2ccc(C(C)(C)C)cc2)cc1 | -24.6% (inactive)

Row | Compound | inhibition
27 | CCCCN(C)C1CCN(C(=S)Nc2ccc(OC)cc2)CC1 | -31.8% (inactive)
28 | CCN1CCN(C(=O)c2ccc3c(c2)N(Cc2ccc(C)cc2)CCS3)CC1 | -18.4% (inactive)
29 | Cc1cc2oc(=O)cc(Cn3ncc(Cl)c(Cl)c3=O)c2cc1Cl | 56.2% (active)
30 | Cc1ccc2cc(C=O)c(Cl)nc2c1 | -3.3% (inactive)
31 | COc1ccc(C2C(C(=O)N3CCC(C)CC3)c3ccccc3C(=O)N2C)cc1 (configuration not stated) | -14.1% (inactive)
32 | CSc1ccc(/C=C/C(=O)OCC(=O)N(C)CCC#N)cc1 | -23% (inactive)
33 | CN(c1ncnc(N)c1[N+](=O)[O-])C1CCS(=O)(=O)C1 (configuration not stated) | 58% (active)
34 | COC(=O)c1ccc(CSc2cc(C)c3cc(C)cc(C)c3n2)o1 | 48.3% (active)
35 | Cc1ccccc1NC(=O)CSc1nc(N)c2c3c(sc2n1)CSC(C)(C)C3 | -19.5% (inactive)
36 | CN(CCOC(=O)c1ccco1)Cc1ccccc1 | 3.9% (inactive)
37 | COc1cc(/C=C2/C(=O)NN(c3ccccc3)C2=O)cc(Br)c1O | 15.4% (inactive)
38 | O=c1c(/C=N\NS(=O)(=O)c2ccccc2)coc2ccc(Cl)cc12 | 69.9% (active)
39 | CCOC(=O)c1c(NC(=O)N/N=C/c2ccc(O)c(OC)c2)sc(C(C)=O)c1C | 53.1% (active)
40 | CC(O)c1nc2ccccc2n1CC(=O)N1CCN(c2ccccc2)CC1 (configuration not stated) | -27.8% (inactive)
41 | O=C(/C=C/c1ccccc1)NCCc1ccc2c(c1)OCCO2 | -27.8% (inactive)
42 | O=C(O)c1ccccc1C(=O)Nc1ccc(Br)c(C(F)(F)F)c1 | -11.4% (inactive)
43 | Cc1cc(-c2n[nH]c(=S)n2-c2ccc(C)c(C)c2)no1 | 84% (active)
44 | CCOC(=O)N1CCN(C(=O)CSCC(=O)Nc2nc(-c3ccc(-c4ccccc4)cc3)cs2)CC1 | 58.2% (active)
45 | O=C(Nc1cccc([N+](=O)[O-])c1)c1cc2ccccc2cc1O | 17.3% (inactive)
46 | Cc1ccccc1NC(=O)CSc1ccc(-c2cccnc2)nn1 | -33.1% (inactive)
47 | O=C(O)CCCC(=O)Nc1ccc(N=Nc2ccccc2)cc1 | -13.6% (inactive)
48 | Nc1ccc(-c2nc3ccccc3o2)cc1 | 5.8% (inactive)
49 | CCOc1ccc(-c2nnc3n2N=C(c2ccc(OC)cc2)CS3)cc1 | 4.9% (inactive)
50 | Cc1nc2ccccn2c1C(=O)/C=C/c1cccc([N+](=O)[O-])c1 | 101% (active)
51 | c1ccc2c(c1)OCC(c1nn3c(Cn4nnc5ccccc54)nnc3s1)O2 (configuration not stated) | -10.7% (inactive)
52 | Cc1nc(C)c(-c2csc(Nc3ccc(N)cc3)n2)s1 | 16.7% (inactive)

Row | Compound | inhibition
53 | COc1ccc(C)cc1NS(=O)(=O)c1ccc(-c2cnc(C3CC3)o2)cc1 | 25.1% (inactive)
54 | CCOC(=O)N1CCN(C(=O)c2ccc3c(c2)sc2nc(-c4ccc(OC)cc4)cn23)CC1 | -15.5% (inactive)
55 | O=S(=O)(Nc1cccc(-c2cn3cccnc3n2)c1)c1ccccc1 | 36.4% (inactive)
56 | COc1cccc(N2CCN(C(=O)c3cc4cc(Cl)ccc4[nH]3)CC2)c1 | -4.9% (inactive)
57 | CCOC(=O)C(CCCOc1ccccc1)C(=O)OCC | 10.5% (inactive)
58 | COc1ccccc1C(=O)O/N=C(\N)c1ccccn1 | -10% (inactive)
59 | S=C(Nc1ccc(Nc2ccccc2)cc1)Nc1ccccn1 | 74.1% (active)
60 | CCOC(=O)c1ccccc1NC(=O)CSc1ccc(-c2ccccn2)nn1 | -59.6% (inactive)
61 | CCc1c(C)nc2c(Br)cccc2c1SCCC#N | 22.1% (inactive)
62 | O=C1/C(=C/c2ccc([N+](=O)[O-])cc2)C=C(c2ccccc2)N1c1ccccc1 | -31.4% (inactive)
63 | CC1(C)CC(=O)c2sc(NC(=O)c3ccccc3)nc2C1 | -45.6% (inactive)
64 | COc1ccc(NC(=O)Nc2nnc(-c3ccco3)s2)cc1 | -7.3% (inactive)
65 | Nc1cccc(C(=O)OCC(=O)Nc2cccc3c2C(=O)c2ccccc2C3=O)c1 | -3.2% (inactive)
66 | CC1CN(CCOc2ccc([N+](=O)[O-])cc2)CC(C)O1 (configuration not stated) | -4.4% (inactive)
67 | CCOC(=O)c1ccccc1Nc1cn(C(C)=O)c2ccccc12 | -3.8% (inactive)
68 | O=C(c1ccc(Cn2c(=O)[nH]c3ccccc3c2=O)cc1)N1CCN(c2ccccn2)CC1 | -8.3% (inactive)
69 | CCN(CC)C(=O)Cn1cc(C(=O)C(=O)N(CC)C2CCCCC2)c2ccccc21 | -4.6% (inactive)
70 | COc1ccc(CC(=O)NNC(=O)COc2ccc3ccccc3c2)cc1 | -32% (inactive)
71 | Cc1ccn2c(NCc3ccc4c(c3)OCO4)c(-c3ccc(O)cc3)nc2c1 | 3.7% (inactive)
72 | CC(C)c1cc(C(=O)O)on1 | -10.1% (inactive)
73 | Oc1cccc(/C=N\Nc2nncc(-c3ccccc3)n2)c1 | -8.4% (inactive)
74 | CC(C)(C)c1ccc(NC(=O)N2CCN(c3ccc([N+](=O)[O-])cn3)CC2)cc1 | 29.4% (active)
75 | CCN(C(=O)c1c(-c2ccccc2Cl)noc1C)C1CCCCC1 | -10.1% (inactive)
76 | COc1ccc(N=CC2=C(O)c3ccccc3C2=O)c(OC)c1 | 72% (active)
77 | C=C1CCC[C@]2(C)C[C@H]3OC(=O)C(CN4CC(C)OC(C)C4)[C@H]3C[C@@H]12 (some centres not stated) | -4.7% (inactive)
78 | OC(CNCCc1ccc(Cl)cc1)COc1cc(Cl)ccc1Cl (configuration not stated) | -10.1% (inactive)

Row | Compound | inhibition
79 | COc1ccc(/C=C/C(=O)c2ccc(Cl)s2)cc1O | -46% (inactive)
80 | O=C(Nc1cccnc1)Nc1ccccc1Cl | -8.9% (inactive)
81 | Nc1ccc(-c2ccc(C(=O)O)s2)cn1 | -26.1% (inactive)
82 | CCOC(=O)c1c(C)[nH]c(C(=O)OC/C(O)=C(\C#N)c2nc3ccccc3[nH]2)c1C | -26.6% (inactive)
83 | CCOc1cc(CNc2ccccc2)cc(Br)c1OCC(=O)NC(C)(C)C | 4.8% (inactive)
84 | Cc1nc2c(c(C)nn2-c2ccccc2)c(C)c1Cl | 6.2% (inactive)
85 | Cc1cccc(C)c1NC(=O)c1ccc(-c2ccc(Cl)cc2Cl)o1 | 73.6% (active)
86 | COc1ccc(C2/C(=C(/O)c3ccc(C)cc3)C(=O)C(=O)N2C)c(OC)c1 (configuration not stated) | -29.5% (inactive)
87 | CC1=CN2C(=N)/C(=C/c3ccco3)C(=O)N=C2S1 | -63.4% (inactive)
88 | CC1=C(C(=O)OCc2ccccc2)C(c2cccc(Cl)c2Cl)NC(=O)N1CCCCCC(=O)O (configuration not stated) | 8.9% (inactive)
89 | Nc1ccccc1Nc1cc(-c2ccccc2)nn1-c1ccccc1 | -20.6% (inactive)
90 | CCOc1ccc(C(=O)Nn2cnnc2)cc1OCC | -0.7% (inactive)
91 | CC(C)=CCN1CCN(C/C(Cl)=C/c2ccccc2)CC1CCO (configuration not stated) | 1.6% (inactive)
92 | COc1ccccc1N1CCN(CCC(=O)Nc2cccc(Cl)c2)CC1 | -7.2% (inactive)
93 | CN(C(=O)COC(=O)c1cc(S(=O)(=O)N2CCCCC2)ccc1N1CCOCC1)C1CCS(=O)(=O)C1 (configuration not stated) | -0.1% (inactive)
94 | CCc1ccc(NC(=O)COc2cccc(-n3cnnn3)c2)cc1 | 4.3% (inactive)
95 | O=C(NCCCCCCNC(=O)OC1CCS(=O)(=O)C1)OC1CCS(=O)(=O)C1 (configuration not stated) | 9.3% (inactive)
96 | O=c1nc(SCc2cccc(C(F)(F)F)c2)nc2ccccn12 | -17.7% (inactive)
97 | N#CC(C#N)=c1ccc2c(c1)N1C3=C(CCCC3)CC3CCCCC31N=2 (configuration not stated) | 7% (inactive)
98 | CNC(=O)COC(=O)[C@@H](Nc1ccc(S(=O)(=O)N2CCOCC2)cc1[N+](=O)[O-])C(C)C | -8.1% (inactive)
99 | CCN1C(=O)/C(=C/N(C)c2ccccc2)OC1=S | -15.3% (inactive)
100 | Cc1ccc(C(=O)CSc2nnc3c4ccccc4nc(C(C)(C)C)n23)cc1 | 92.5% (active)
101 | CN(C)CCN(C(=O)c1cccc2ccccc12)c1nc2cc3c(cc2s1)OCO3 | 17.7% (inactive)
102 | CC1CN(C(=O)CN2C(=O)c3ccccc3C2=O)CC(C)O1 (configuration not stated) | -11.2% (inactive)
